HSP90 refold inh – blocks HSP90-mediated luciferase refolding in reticulocyte lysate; Rabbit reticulocyte lysate, luciferase refolding luminescence, 3 h; inhibition, % at 5.6 µM; 0.91% of 290,000 active; AID 1789;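 active = inhibition above the screen-wide mean plus 3 SD, computed separately per campaign, cut at about 16% in these data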;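 note: 0% = DMSO wells and 100% = 60 µM geldanamycin wells; inhibitors lower the luminescence because luciferase stays unfolded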
LGR2 antag – blocks bursicon-induced cAMP signaling via Drosophila LGR2 | inhibition, % at 9.99 µM | HEK293 LGR2, CRE-luciferase, bursicon-stimulated, 4 h | 0.35% of 380,000 active;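 active = drop in luminescence signal, shown as inhibition above about 50% in the replicate tests, limit read from the data, passing the limit was not always enough; inconclusive = probably only some replicates passing the limit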;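 note: agonist challenge used bursicon conditioned medium at about half maximal strength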
TWEAK-Fn14 inh – TWEAK-Fn14 signaling inhibition | TWEAK-stimulated Fn14 reporter cells, luciferase luminescence, 8 h | inhibition, % at 10 µM | 2% of 360,000 active; in the data active = inhibition above about 50%
TROY signal inh – inhibitors of TROY-dependent NF-kB signaling; inhibition, % at 10 µM; Q293 LMP1-TROYcd NF-kB luciferase reporter, 4 h; 0.98% of 360,000 active; AID 1347056;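 active = compounds whose plate-normalised and pattern-corrected inhibition of the luciferase reporter signal at the single screening dose is 50% or more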
HSP90 inh confirm – confirmation of HSP90 inhibitors. shares compounds with HSP90 refold inh. rabbit reticulocyte lysate, luciferase refolding luminescence, 3 h. inhibition, % at 5.9 µM. 64% of 2,300 active. AID 1846; in the data active = inhibition above about 18%;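 note: 0% = vehicle wells and 100% = reference inhibitor wells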
luciferase ctr – blocks native firefly luciferase in HSP90 counter-screen; shares compounds with HSP90 refold inh; purified native firefly luciferase, luminescence; inhibition, % at 5.9 µM; 48% of 2,300 active;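 active = inhibition above the mean inhibition of all tested sample wells plus 3 SD, cut at about 10% in these data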;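 note: 0% = DMSO with luciferase and 100% = wells lacking luciferase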
Target sequence (P08659 whole entry, looked up): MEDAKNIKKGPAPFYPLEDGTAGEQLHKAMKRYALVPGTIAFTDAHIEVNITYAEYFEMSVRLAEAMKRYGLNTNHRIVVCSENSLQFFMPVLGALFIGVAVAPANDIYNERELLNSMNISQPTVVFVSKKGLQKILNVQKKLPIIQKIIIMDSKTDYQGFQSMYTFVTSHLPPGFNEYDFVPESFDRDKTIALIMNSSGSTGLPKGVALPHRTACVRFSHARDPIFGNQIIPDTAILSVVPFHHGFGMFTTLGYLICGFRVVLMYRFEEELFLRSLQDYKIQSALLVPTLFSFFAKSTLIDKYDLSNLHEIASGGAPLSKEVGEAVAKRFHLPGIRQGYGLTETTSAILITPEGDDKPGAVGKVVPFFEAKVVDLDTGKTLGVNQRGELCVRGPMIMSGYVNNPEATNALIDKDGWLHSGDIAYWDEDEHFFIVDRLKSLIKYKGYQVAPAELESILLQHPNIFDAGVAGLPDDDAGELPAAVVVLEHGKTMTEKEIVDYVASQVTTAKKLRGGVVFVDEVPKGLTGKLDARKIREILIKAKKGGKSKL
Active calls of the source: *; u = inconclusive; x = not tested or not shown. Hits are enriched below; roughly 2.2% of the tested compounds scored in any of these assays.

SMILES | HSP90 refold inh | LGR2 antag | TWEAK-Fn14 inh | TROY signal inh | HSP90 inh confirm | luciferase ctr
COCC(=O)Nc1ccc2c(c1)C(=O)N(C)C[C@@H](OC)[C@@H](C)CN[C@@H](C)CO2 | x | 4 | x | x | x | x
COCC(=O)Nc1ccc2c(c1)[C@H]1C[C@@H](CC(=O)N3CCc4ccccc4C3)O[C@H](CO)[C@H]1O2 | x | -3 | x | x | x | x
CCCNC(=O)N[C@@H]1CC[C@@H](CC(=O)NCCc2ccccc2)O[C@@H]1CO | x | 6 | x | x | x | x
COc1ccc(C(=O)Nn2c(SCC(=O)NCC3CCCO3)nc3ccccc3c2=O)cc1 (stereo unspecified) | 63* | x | 95* | 78* | 78* | 72*
Cc1ccc(-n2cc(CN3CCNC(=O)CC3)c(-c3cccc(C)c3)n2)cc1 | -2 | -8 | 10 | -22 | x | x
COc1ccc(/C=N/Nc2ncccc2[N+](=O)[O-])c(OC)c1 | 51* | 66* | 72* | 52* | 70* | 62*
O=C(CSc1nc2ccccc2c(=O)n1CC1CCCO1)NCC1CCCO1 (stereo unspecified) | -1 | 5 | -17 | -3 | x | x
NNC(=O)c1c(O)c2cccc3c2n(c1=O)CCC3 | 19* | -4 | 6 | 8 | 3 | -5
CNC[C@H]1Oc2ccc(NC(=O)Nc3c(C)noc3C)cc2C(=O)N([C@H](C)CO)C[C@H]1C | x | 5 | x | x | x | x
Fc1cccc(/C=N/Nc2nncc3ccccc23)c1 | 29* | 12 | 46 | -33 | 51* | 41*
O=C(O)c1ccc(NC2=C/C(=N/S(=O)(=O)c3ccccc3)c3ccccc3C2=O)cc1 | 86* | 99* | 97* | 50* | 93* | 6
CN1C(=O)c2cc(NC(=O)c3ccc(C#N)cc3)ccc2OC[C@H]2O[C@@H](CC(=O)NC3Cc4ccccc4C3)CC[C@@H]21 | x | -3 | x | x | x | x
Cc1ccc(S(=O)(=O)CCc2nnc(NC(=O)c3cnccn3)s2)cc1 | 6 | x | -6 | -19 | x | x
O=C(c1cccnc1)N1CC2(C1)[C@@H](c1ccccc1)[C@@H](CO)N2Cc1cccnc1 | x | 7 | x | x | x | x
Cc1ccc2c(c1)N(C(=O)CCC(=O)NCc1ccccc1)CC(C)O2 (stereo unspecified) | -3 | -1 | 1 | -5 | x | x
CCOC(=O)c1c(C)[nH]c(C)c1C(=O)CSc1nc2ccccc2n1CC | 2 | 8 | 2 | 9 | x | x
COc1ccc(C(=O)NCCn2ccc3ccccc32)cc1 | 60* | -50 | 30 | 43 | 22* | -12
COc1ccc2c3c([nH]c2c1)[C@H](CO)N(Cc1ccccc1)CC31CN(S(=O)(=O)c2ccc(C)cc2)C1 | x | -4 | x | x | x | x
Cn1cccc1Cc1nnc(SCC(=O)N2CCCC2)n1CCc1ccccc1 | -3 | 5 | 13 | -16 | x | x
CN(C)C(=O)c1cccc(-c2ccc(C3[C@H]4CNC[C@@H]3N4Cc3cc(F)ccc3F)cc2)c1 (stereo partly specified) | x | 1 | x | x | x | x
CCCNC(=O)N1CC2(CCN(Cc3cccnc3)CC2)c2c(n(C)c3cc(OC)ccc23)[C@H]1CO | x | -16 | x | x | x | x
Cc1ccc(NC(=O)/C=C/c2cccc(C(F)(F)F)c2)cc1 | 0 | -2 | 18 | -3 | x | x
O=C(O)c1cccc(-c2nnn(Cc3ccccc3)n2)c1 | 29* | x | -13 | -54 | 35* | 41*
COc1ccc(/C=C2\SC(=O)N(CCNC(=O)Cc3coc4cc(OC)ccc34)C2=O)cc1 | 0 | x | 41 | 1 | x | x
O=C(Nc1cccc(C(=O)O)c1)Nc1ccccc1Cl | 77* | 70* | -13 | -51 | 74* | 71*
SMILES | HSP90 refold inh | LGR2 antag | TWEAK-Fn14 inh | TROY signal inh | HSP90 inh confirm | luciferase ctr
CCOC(=O)c1nc(N/N=C/c2ccccc2)sc1Br | 21* | -4 | 7 | -29 | 28* | -24
O=C(O)c1ccc(N/N=C/c2ccc(OC(=O)c3cccc(Cl)c3)cc2)cc1 | 43* | 80* | -1 | 53* | 85* | 6
Cc1cccc(Nc2nc(-c3ccc4c(c3)OCCO4)cs2)c1 | 47* | x | 70* | 66* | -2 | -27
CCCCCn1c2c(c(=N)c3ccccc31)CCC2 | 7 | 14 | 4 | 15 | x | x
CCOc1ccc(/C=C2\CCc3ccccc3C2=O)cc1 | 35* | u | 90* | 70* | 44* | 73*
C/C(=N\Nc1ccc(Cl)c(C(=O)O)c1)c1ccc[nH]1 | 35* | 8 | 26 | 9 | 22* | -5
COc1ccc(CN(C)C[C@@H]2OCCCC[C@@H](C)Oc3ccc(NC(=O)Cc4ccccc4)cc3C(=O)N([C@H](C)CO)C[C@H]2C)cc1 | x | -2 | x | x | x | x
Cc1ccc(C(=O)N/C(=C\c2sccc2C)C(=O)NCc2ccco2)cc1 | 25* | x | 2 | -19 | -4 | -2
Cc1ccc(-c2nnc(SCC(=O)Nc3ccccc3F)o2)cc1 | 54* | 57* | 86* | 78* | 31* | 29*
Nc1nc2ccccc2n1C(=O)c1ccc(F)cc1 | 40* | 31 | 61* | 24 | 54* | 35*
COc1cc(C=O)ccc1OCCCOc1ccccc1C(=O)O | 74* | x | 102* | 84* | 76* | 34*
COc1ccc2c3c([nH]c2c1)[C@@H](CO)N(Cc1nccs1)CC31CCN(C(=O)C2CC2)CC1 | x | -11 | x | x | x | x
Cc1c(-c2ccccc2)oc2c(C(=O)N3CCN(c4ccc([N+](=O)[O-])cc4)CC3)cccc2c1=O | 21* | 43 | 75* | 42 | 10 | 1
COc1ccc(/C=N/NC(=S)Nc2ccccc2)cc1 | 3 | -83 | -3 | 8 | x | x
COc1cc(C(=O)O/N=C(\N)c2ccc([N+](=O)[O-])cc2)cc(OC)c1OC | 1 | 0 | -32 | -9 | x | x
Cc1nc2c(-c3ccc(F)cc3)cnn2c(N)c1-c1ccc(F)cc1 | 47* | -47 | 78* | 74* | 50* | 49*
CN1N=C2c3ccccc3CCCC2C1c1ccc(F)cc1 (stereo unspecified) | 18* | -81 | 25 | 11 | -6 | -26
CN(C)c1ccc(CNc2nc3ccccc3s2)cc1 | 48* | x | x | x | 73* | 57*
O=C(O)c1ccc(N/N=C/c2cn(Cc3ccccc3F)c3ccccc23)cc1 | 36* | -57 | 33 | 31 | 39* | 32*
Cc1noc(C)c1COC(=O)c1cccc(S(=O)(=O)N2CCOCC2)c1 | x | 13 | 8 | 16 | x | x
C/C(=N\Nc1ccc2nncn2n1)c1ccccn1 | 2 | -1 | -19 | -10 | x | x
O=C(Nc1ccccc1)N[C@@H]1CC[C@H](CCNS(=O)(=O)c2cccc(F)c2)O[C@@H]1CO | x | 1 | x | x | x | x
C[C@@H]1CN([C@@H](C)CO)S(=O)(=O)c2ccc(/C=C/c3ccccc3)cc2O[C@H]1CN(C)Cc1cncnc1 | x | 15 | x | x | x | x
Cc1ccc(C(=O)Nc2cc3ccccc3oc2=O)cc1 | 50* | 99* | 102* | 88* | 98* | 92*
CSc1ccc(Cn2c(C)c(C(=O)NCc3ccc(Cl)c(Cl)c3)sc2=O)cc1 | x | 1 | 37 | 25 | x | x

High-throughput results deposited in PubChem by several laboratories.
